# Assay results: PubChem BioAssay (Tox21)
# Records with an inconclusive call do not appear. Activity calls are given as the source filed them. The call rests on the fitted dose curve.
# Target: Acetylcholinesterase (Homo sapiens) (UniProt P22303)
# Test: Acetylcholinesterase (AChE) small molecule antagonists: colormetric cell-based qHTS assay (AID 1347395); further: nearly all actives have a fitted effect of over 30% in size
# Details: SH-SY5Y cells AChE activity, colorimetric (Ellman); series mostly up to 115 µM; activity, negative = inhibition: at the top concentration
# Excerpt: National Center for Advancing Translational Sciences [NCATS]
# Division of Preclinical Innovation [DPI]
# U.S. Environmental Protection Agency [EPA]
# National Institutes of Environmental Health Sciences [NIEHS]
# National Toxicology Program [NTP]
# U.S. Food and Drug Administration [FDA]
# Acetylcholinesterase (AChE) is the primary cholinesterase in the body that hydrolyzes a key neurotransmitter, acetylcholine. Inhibition of AChE activity can lead to neurotoxicity. The known inhibitors include organophosphorous pesticides (OP), chemical warfare agents, drugs, and various phytochemicals.
# A homogenous cell-based assay using the Amplite Colormetric acetylcholinesterase assay kit (AAT Bioquest, Sunnyvale, CA) was used to evaluate the chemicals in the Tox21 10K library that inhibit AChE activity. The assay uses 5, 5-dithiobis-(2-nitrobenzoic acid) (DTNB) to quantify the thiocholine produced from the hydrolysis of acetylthiocholine by AChE from the SH-SY5Y cells.
# Tox21 Assay Protocol Summary:
# For the cell-based AChE assay, 2,000 SH-SY5Y cells in 4 uL/well were dispensed into black, clear-bottom 1536-well plates using a Multidrop Combi dispenser (Thermo Scientific, MA). The assay plates were incubated overnight at 37 C to allow cells to attach to the wells, followed by the transfer of 23 nL of compound or DMSO (vehicle control) by a Pintool Station (Wako Automation, CA). The plates were incubated for 30 min at 37 C and 5% CO2, followed by the addition of 4 uL of detection cocktail solution (DTNB, acetylthiocholine) into each well using a Flying Reagent Dispenser (Beckman Coulter, CA) and then 90 min incubation at 37 C.
# On the % scale 0 is the no-effect control and ±100 the full control effect; potency means the concentration at half of the fitted maximal effect.
# Chain of Acetylcholinesterase (Homo sapiens) (P22303 whole entry, looked up): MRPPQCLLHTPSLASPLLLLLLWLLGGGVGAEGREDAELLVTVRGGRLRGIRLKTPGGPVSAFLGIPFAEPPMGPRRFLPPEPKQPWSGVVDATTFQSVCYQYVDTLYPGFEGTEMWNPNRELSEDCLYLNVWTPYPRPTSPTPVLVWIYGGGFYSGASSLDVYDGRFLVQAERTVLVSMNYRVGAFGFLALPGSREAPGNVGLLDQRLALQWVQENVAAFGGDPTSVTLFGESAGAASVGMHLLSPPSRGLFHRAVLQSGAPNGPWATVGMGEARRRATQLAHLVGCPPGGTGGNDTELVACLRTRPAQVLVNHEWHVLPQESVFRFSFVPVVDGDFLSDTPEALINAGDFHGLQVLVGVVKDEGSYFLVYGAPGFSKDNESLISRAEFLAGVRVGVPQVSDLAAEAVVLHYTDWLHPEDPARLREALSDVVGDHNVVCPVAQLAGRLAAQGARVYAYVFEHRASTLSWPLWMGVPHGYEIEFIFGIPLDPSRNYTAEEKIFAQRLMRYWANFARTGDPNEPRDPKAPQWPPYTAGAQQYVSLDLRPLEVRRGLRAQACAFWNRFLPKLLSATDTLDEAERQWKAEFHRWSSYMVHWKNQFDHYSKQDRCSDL
Structure (SMILES),"activity, negative = inhibition",Potency
c1ccc(-c2ccc(C(c3ccccc3)n3ccnc3)cc2)cc1 (stereo not given),-0.74% [at 52.9 µM] (inactive),
O=C(/C=C/c1ccccc1)NCCO,0.264% [at 52.9 µM] (inactive),
C=C(C)C(=O)OC1CC(C)CC(C)(C)C1 (stereo not given),3.64% (inactive),
Nc1cc(C(Cl)=C(Cl)Cl)c(S(N)(=O)=O)cc1S(N)(=O)=O,-1.01% [at 52.9 µM] (inactive),
C=CN1CCCCCC1=O,-0.307% (inactive),
O=C1CCCN1C1CCCCC1,-2.01% (inactive),
CN1CCN(C2=Nc3ccccc3Oc3ccc(Cl)cc32)CC1,0.969% [at 52.9 µM] (inactive),
CCOC(=O)[C@H](CCc1ccccc1)N[C@H]1CS[C@H](c2cccs2)CN(CC(=O)O)C1=O,-0.0841% [at 52.9 µM] (inactive),
Cc1c(C)c2c(c(C)c1OC(=O)CCC(=O)OCCO)CC[C@@](C)(CCC[C@H](C)CCC[C@H](C)CCCC(C)C)O2,-2.63% [at 52.9 µM] (inactive),
O=C(OCC(COC(=O)c1ccccc1)(COC(=O)c1ccccc1)COC(=O)c1ccccc1)c1ccccc1,6.22% (inactive),
[K+],6.54% (inactive),
C=CCOC(=O)COCCC(C)C,2.28% (inactive),
CC(Cc1ccc(O)c(O)c1)C(C)Cc1ccc(O)c(O)c1 (stereo not given),-7.42% (inactive),
C=C(C)C(=O)OCCC(F)(F)C(F)(F)C(F)(F)C(F)(F)C(F)(F)C(F)(F)F,6.77% (inactive),
Nc1ccc(Cl)c([N+](=O)[O-])c1,-6.15% (inactive),
COC(=O)C1=C(C)NC(C)=C(C(=O)O[C@@H]2CCCN(Cc3ccccc3)C2)[C@@H]1c1cccc([N+](=O)[O-])c1,1.42% [at 52.9 µM] (inactive),
CCC(CC)CO,1.78% (inactive),
CCCCCCOC(=O)c1ccccc1O,-3.33% (inactive),
CCCCCCC1(C)CCC(=O)O1 (stereo not given),1.75% (inactive),
CCCCCCCCOCCCN,7.18% (inactive),

Structure (SMILES),"activity, negative = inhibition",Potency
Cc1cc(-n2nc3ccc(Cl)cc3n2)c(O)c(C(C)(C)C)c1,-0.996% [at 52.9 µM] (inactive),
COC(=O)c1cccc(Cl)c1,2.32% (inactive),
C=C(C)C(=O)OCCCC,-2.86% (inactive),
CCCCCCCC/C=C\CCCCCCCCO,0.102% (inactive),
Nc1ccc(NC(=O)c2ccc(N)cc2)cc1,2.95% (inactive),
CC1COc2c(N3CCN(C)CC3)c(F)cc3c(=O)c(C(=O)O)cn1c23 (stereo not given),0.477% [at 52.9 µM] (inactive),
CCCCCCCCOC(=O)c1cc(O)c(O)c(O)c1,2.89% (inactive),
c1ccc(-c2nc[nH]c2-c2ccccc2)cc1,-3.26% [at 52.9 µM] (inactive),
CC/C=C/CCCCCCCCCCOC(C)=O,0.169% (inactive),
O=[Si]=O,0.177% (inactive),
CC(C)(C)c1cc(CCC(=O)OCCSCCOC(=O)CCc2cc(C(C)(C)C)c(O)c(C(C)(C)C)c2)cc(C(C)(C)C)c1O,1.36% [at 52.9 µM] (inactive),
O=C(O)c1cc(C(=O)O)c(C(=O)O)cc1C(=O)O,2.71% (inactive),
CCOc1ccc2[nH]cc(C(=O)NCc3ccccc3)c(=O)c2n1,-0.887% (inactive),
CCCCCCCC/C=C\CCCCCCCC(=O)N(CCO)CCO,-0.921% (inactive),
COC(=O)C(C)=O,2.68% (inactive),
CCO[C@H](Cc1ccc(OCCc2ccc(OS(C)(=O)=O)cc2)cc1)C(=O)O,-1.23% [at 52.9 µM] (inactive),
C=CCc1ccccc1OCC(O)CNC(C)C (stereo not given),3.2% [at 52.9 µM] (inactive),
Nc1ccnc(=O)[nH]1,-1.85% (inactive),
O=CC(=O)c1ccccc1,,2 µM (active)
CNCc1cc(F)ccc1Oc1ccc(Cl)c(Cl)c1,-0.114% (inactive),
